Assay results reported in the supplement of paper PMC9023506.
Structures can show the parent of a compound that is named as a salt.

The compounds below were run on Danio rerio larvae (5 dpf) (assay: optomotor response to red moving lines, difference vs DMSO (percentage points (treated minus DMSO)); higher = more of the behaviour than the DMSO vehicle control). Conditions: 10 µM; exposure time: 3 h pre-incubation + 3 h imaging.
Procedure: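 5-dpf wild-type zebrafish larvae were imaged in 96-well plates. They were treated with 190 Tocris FDA-approved drugs at 10 µM (1 µl/ml DMSO) for 3 h before and 3 h during imaging at 28.5 °C, 48 larvae per drug. Automated image analysis gave % time moving and optomotor responses. Values are drug group mean minus DMSO vehicle mean (n=844), in percentage points, for 10 behaviours.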

| SMILES | optomotor response to red moving lines |
| --- | --- |
| COc1cc2c(cc1OC)C1CC(=O)C(CC(C)C)CN1CC2 (stereo unspecified) [Tetrabenazine] | -1.77 |
| C=CCN1C[C@H](C(=O)N(CCCN(C)C)C(=O)NCC)C[C@@H]2c3cccc4[nH]cc(c34)C[C@H]21 [Cabergoline] | -3.05 |
| COc1ccc(C(CN(C)C)C2(O)CCCCC2)cc1 (stereo unspecified) [Venlafaxine hydrochloride] | 18.8 |
| C=C1C[C@@H]2[C@H](CC[C@]3(C)C(=O)CC[C@@H]23)[C@@]2(C)C=CC(=O)C=C12 [Exemestane] | 6.78 |
| CN1C[C@H](C(=O)N[C@]2(C)O[C@@]3(O)[C@@H]4CCCN4C(=O)[C@H](Cc4ccccc4)N3C2=O)C[C@@H]2c3cccc4[nH]cc(c34)C[C@H]21 [Dihydroergotamine mesylate] | 11.5 |
| CCN(C)C(=O)Oc1cccc([C@H](C)N(C)C)c1 [Rivastigmine tartrate] | -8.95 |
| N[C@@H]1C[C@H]1c1ccccc1 [Tranylcypromine hydrochloride] | 12.9 |
| CC(C)C[C@H]1C(=O)N2CCC[C@H]2[C@]2(O)O[C@](NC(=O)[C@@H]3C=C4c5cccc6[nH]c(Br)c(c56)C[C@H]4N(C)C3)(C(C)C)C(=O)N12 [Bromocriptine mesylate] | -29 |
| CC[C@@H](C(N)=O)N1CCCC1=O [Levetiracetam] | 0.251 |
| CC(O)(CS(=O)(=O)c1ccc(F)cc1)C(=O)Nc1ccc(C#N)c(C(F)(F)F)c1 (stereo unspecified) [Bicalutamide] | -10.4 |
| O=c1[nH]c2ccccc2n1C1CCN(CCCC(c2ccc(F)cc2)c2ccc(F)cc2)CC1 [Pimozide] | -0.227 |
